In PubChem BioAssay AID463173 (ICCB-Longwood Screening Facility, Harvard Medical School, 2010):
Out of some 52,000 compounds screened, about 4,300 (8.3%) were called active. The sample holds actives, similar compounds and a random draw of the others, so the mix is not that of the screen. Unmarked numbers belong to inactive results. Rule as the data show it: active = survival mostly below about 52% (no sharp cut-off); inactive = mostly above about 56%.

test system: DeltatarO mutant; assay: S. aureus survival, RN4220 and DeltatarO strains – OD600, teichoic acid synthesis inhibitors, primary screen (AID 463173); conditions: S. aureus RN4220 wild type/DeltatarO growth, OD600, 18 h, stronger effect = lower value, screened at 18.75 µg/mL (by protocol)

Structure (SMILES) | survival
Cc1cccc(N2CCN(C(=O)c3cn(C4CCCCC4)c(=O)c4c3c3ccccc3n4C)CC2)c1C | 115%
COc1ccc(NC(=O)CCCN2C(=O)C(c3ccccc3)Oc3cccnc32)c(OC)c1 (centres undefined) | 81%
CCc1ccc(NC(=O)c2cccc(N3CCCS3(=O)=O)c2)cc1 | 81%
Cc1ccc(CCNC(=O)c2cc(C)nc3c2c(C)nn3-c2ccc(C)cc2)cc1 | 25% (active)
CCOc1cccc2sc(N(Cc3cccnc3)C(=O)c3ccco3)nc12 | 77%
N#Cc1ccc(NC2=NS(=O)(=O)c3ccccc32)cc1 | 68%
Cc1cccc(NC(=O)CSc2nnc(-c3cccs3)o2)c1 | 50%
O=C(COc1ccccc1)Nc1sc2c(c1C(=O)Nc1ccccc1Cl)CCCCC2 | 56% (active)
COc1ccc(-c2cc3nccc(C4CCN(C(=O)OC(C)(C)C)CC4)n3n2)cc1 | 102%
Cn1c(=O)nc2n(-c3ccc(Cl)c(Cl)c3)c3cc(Cl)ccc3cc-2c1=O | 87%
CC1=Nc2cc(C(=O)NC3CCCC3)ccc2Sc2ccc(C)cc21 | 59%
COc1ccc(OC)c(NC(=O)Cn2nc3c(cc2=O)CCCC3)c1 | 57%
CCOC(=O)c1ccc(NC(=O)C2CC(=O)NC(=Nc3ccc(C)c(C)c3)S2)cc1 (centres undefined) | 47% (active)
Cc1ccc(-n2ncc(C(=O)NCCN3CCc4ccccc4C3)c2C2CCN(C(=O)OC(C)(C)C)CC2)c(C)c1 | 64%
CCOc1ccc(CNC(=O)C(C)n2ncn3cccc3c2=O)cc1 (centres undefined) | 69%
COc1ccc(Cl)cc1Nc1sc(C(=O)c2ccccc2)c(N)c1C(=O)Nc1ccccc1 | 103%
CC1CCCN(c2csc3ccccc3c2=O)C1 (centres undefined) | 69%
CN(C(=O)Nc1cn(C)c(=O)c2ccccc12)c1ccccc1 | -5% (active)
Cc1ccc(-n2nnc(-c3nc(-c4cccs4)no3)c2N)c(C)c1 | 101%
Cc1ccc(C)c(N2CCN(c3ncnc4onc(C)c34)CC2)c1 | 90%
COc1ccc(S(=O)(=O)Nc2ccc(-c3cn4c(C)csc4n3)cc2)cc1 | 94%
Cc1c(Cl)cccc1NC(=O)Nc1ccc2snnc2c1 | -4% (active)
Cc1ccc(N2CC(NC(=O)c3ccc(Br)o3)CC2=O)cc1C (centres undefined) | 37% (active)
CCn1cc2nc(SCC(=O)Nc3ccc(C)cc3)n(Cc3ccc(C)cc3)c(=O)c2n1 | 69%
Cc1oc(-c2ccccc2F)nc1CSCC(=O)N1CCN(c2ccccc2)CC1 | 62%
O=C(NC1CC(=O)N(c2ccc(F)cc2)C1)c1ccc(S(=O)(=O)N2CCOCC2)cc1 (centres undefined) | 93%
CCCCNC(=O)C1CCN(c2nc3ccccc3nc2C(F)(F)F)CC1 | 115%

Structure (SMILES) | survival
CCOC(=O)c1cc2c(=O)n3ccccc3nc2n(C(C)C)c1=NC(=O)C(C)(C)Oc1ccc(Cl)cc1 | 57%
O=C(O)c1ccc(NS(=O)(=O)c2ccc(Cl)c(C(=O)Nc3ccccc3)c2)cc1 | 73%
Cc1cccc(C(=O)NCC(=O)OCc2cc(=O)n3nc(C)sc3n2)c1 | 82%
CC(=O)Nc1cccc(NC(=O)Cc2csc(COc3cccc(C)c3)n2)c1 | 89%
O=C(COc1ccc(S(=O)(=O)NC2CCCCC2)cc1)Nc1ccc(C(F)(F)F)cc1 | 64%
COc1ccc(Cc2nc3ccc(C(=O)NCCc4ccc(OC)c(OC)c4)cc3o2)cc1 | 77%
Cc1nn(-c2ccccc2)c2[nH]c(=O)c(CNCc3cccnc3)cc12 | 102%
CC(C)c1ccc(NC(=O)Nc2csc3c2CCCC3)cc1 | 13% (active)
O=C(CCSCc1cnn(-c2ccccc2)c1-n1cccc1)NCc1ccccc1F | 61%
COC(=O)c1cc(NC(=O)c2sc3ncn(Cc4cccc(F)c4)c(=O)c3c2C)cc(C(=O)OC)c1 | 92%
Cc1cccc(-c2nc(CN3CCCC(C(=O)NCc4ccc(Cl)cc4)C3)c(C)o2)c1 (centres undefined) | 18% (active)
COc1ccc(-c2cn3nc(N4CCCC(C(=O)Nc5cc(C)ccc5C)C4)sc3n2)cc1 (centres undefined) | 76%
CC(C)c1ccc(NC(=O)C2(C)Cc3ccccc3C(=O)O2)cc1 (centres undefined) | 106%
CCOCCc1nn2c(=O)cc(COC(=O)COc3ccc(C)c(C)c3)nc2s1 | 89%
CN1C(C(=O)Nc2ccc(F)cc2F)=CC(c2ccc3c(c2)OCO3)=NS1(=O)=O | 68%
COc1cccc(-c2nc(SCC(=O)Nc3ccc4c(c3)OCCO4)c(-c3ccccc3)[nH]2)c1 | 54%
O=C1C2C3C=CC(C3)C2C(=O)N1c1ccc(Cl)cc1 (centres undefined) | 70%
COc1ccc(C(=O)NCCc2nc3ccccc3[nH]2)cc1 | 127%
O=C(Nc1c(C(=O)Nc2cccc(C(F)(F)F)c2)oc2ccccc12)c1cc(=O)c2ccccc2o1 | 78%
CCc1cc(CC)c(/C=N/NC(N)=O)c(CC)c1/C=N/NC(N)=O | 94%
Cc1ccc2c(c1)N(C(=O)NCc1ccccc1)CCO2 | 79%
COc1ccc(NC(=O)N(Cc2nnc3n2CCCCC3)c2ccc(OC)c(Cl)c2)cc1 | 60%
CCOc1ccccc1CNS(=O)(=O)c1ccc2[nH]c(=O)ccc2c1 | 81%
COc1cccc2sc(NC(=O)c3ccc4c(c3)OCCO4)nc12 | 88%
COc1ccc(OC)c(S(=O)(=O)NCC(c2ccco2)S(=O)(=O)c2ccccc2)c1 (centres undefined) | 94%
CCOc1ccc(CCNC(=O)Cn2ccc3cc(S(=O)(=O)N4CCCCC4)ccc32)cc1 | 102%
Cc1ccc(C(=O)/C=C/c2cn(CC(O)CN3CCCCCC3)c3ccccc23)cc1 (centres undefined) | 12% (active)
